Results from PubChem BioAssay.
The source made the active and inactive calls.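 The calls were made as follows, unless noted: active = inhibition above the screen-wide mean plus 3 SD, about 51%; inactive = the rest.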

What was measured:
[1] = reduced mouse 2C T cell binding to pMHC/ICAM-1 vesicles – MLPCN validation set, flow cytometry, LFA-1/ICAM-1 modulator project, pilot screen (AID 2523;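 active = response below a set limit, under 55% cells CD8-positive and vesicle-bound, and CD8 cells' 90th-percentile brightness under 279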;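 as to vesicle binding response: mean PE anti-B7-1 fluorescence of CD8+ cells relative to row control; 100% = QL9-loaded vesicles with DMSO vehicle in the same plate row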); settings: 2C mouse CD8+ T cells, at 7 µM, stronger effect = lower value; double positive events: measured here: CD8+/vesicle+ event percentage
[2] = molecular target: Integrin beta-1 (Homo sapiens) + Integrin alpha-4 (Homo sapiens) (UniProt P13612+P05556); experiment: alpha4beta1 integrin LIBS antibody binding reduction – U937 cells, HUTS-21 mAb, flow cytometry, validation set, VLA-4 allosteric modulator project, pilot screen (AID 2674;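 active = inhibition above 50%, about 3 SD of the validation set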;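 also: antibody binding induced by the VLA-4 ligand LDV present at three times its Kd; 0% = LDV ligand with antibody and no compound and 100% = antibody without LDV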); settings: HUTS-21 LIBS mAb binding, at 6.7 µM, stronger effect = higher value, binding induced by LDV ligand
Sequence of Integrin beta-1 (Homo sapiens) + Integrin alpha-4 (Homo sapiens) (P05556 whole entry, looked up): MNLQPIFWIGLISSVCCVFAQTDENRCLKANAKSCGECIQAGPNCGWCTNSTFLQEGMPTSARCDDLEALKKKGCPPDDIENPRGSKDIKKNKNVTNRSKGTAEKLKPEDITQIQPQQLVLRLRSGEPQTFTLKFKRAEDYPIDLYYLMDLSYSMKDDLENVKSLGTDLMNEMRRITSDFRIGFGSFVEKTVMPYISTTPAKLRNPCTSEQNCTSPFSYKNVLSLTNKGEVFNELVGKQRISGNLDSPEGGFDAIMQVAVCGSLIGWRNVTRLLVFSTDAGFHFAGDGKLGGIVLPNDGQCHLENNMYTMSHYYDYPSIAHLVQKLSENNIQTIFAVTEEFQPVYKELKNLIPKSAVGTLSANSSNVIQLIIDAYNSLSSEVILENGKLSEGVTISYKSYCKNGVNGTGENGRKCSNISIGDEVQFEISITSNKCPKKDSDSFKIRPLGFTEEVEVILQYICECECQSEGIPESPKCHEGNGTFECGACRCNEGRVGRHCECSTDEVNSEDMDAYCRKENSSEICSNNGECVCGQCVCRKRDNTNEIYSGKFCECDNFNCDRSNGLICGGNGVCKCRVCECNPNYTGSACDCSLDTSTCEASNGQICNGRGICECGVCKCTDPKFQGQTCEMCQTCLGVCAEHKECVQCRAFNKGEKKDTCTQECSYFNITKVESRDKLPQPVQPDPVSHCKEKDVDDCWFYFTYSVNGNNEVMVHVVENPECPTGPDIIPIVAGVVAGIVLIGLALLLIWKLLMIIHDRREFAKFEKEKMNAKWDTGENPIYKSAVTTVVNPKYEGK
Sequence of Integrin beta-1 (Homo sapiens) + Integrin alpha-4 (Homo sapiens) (P13612 whole entry, looked up): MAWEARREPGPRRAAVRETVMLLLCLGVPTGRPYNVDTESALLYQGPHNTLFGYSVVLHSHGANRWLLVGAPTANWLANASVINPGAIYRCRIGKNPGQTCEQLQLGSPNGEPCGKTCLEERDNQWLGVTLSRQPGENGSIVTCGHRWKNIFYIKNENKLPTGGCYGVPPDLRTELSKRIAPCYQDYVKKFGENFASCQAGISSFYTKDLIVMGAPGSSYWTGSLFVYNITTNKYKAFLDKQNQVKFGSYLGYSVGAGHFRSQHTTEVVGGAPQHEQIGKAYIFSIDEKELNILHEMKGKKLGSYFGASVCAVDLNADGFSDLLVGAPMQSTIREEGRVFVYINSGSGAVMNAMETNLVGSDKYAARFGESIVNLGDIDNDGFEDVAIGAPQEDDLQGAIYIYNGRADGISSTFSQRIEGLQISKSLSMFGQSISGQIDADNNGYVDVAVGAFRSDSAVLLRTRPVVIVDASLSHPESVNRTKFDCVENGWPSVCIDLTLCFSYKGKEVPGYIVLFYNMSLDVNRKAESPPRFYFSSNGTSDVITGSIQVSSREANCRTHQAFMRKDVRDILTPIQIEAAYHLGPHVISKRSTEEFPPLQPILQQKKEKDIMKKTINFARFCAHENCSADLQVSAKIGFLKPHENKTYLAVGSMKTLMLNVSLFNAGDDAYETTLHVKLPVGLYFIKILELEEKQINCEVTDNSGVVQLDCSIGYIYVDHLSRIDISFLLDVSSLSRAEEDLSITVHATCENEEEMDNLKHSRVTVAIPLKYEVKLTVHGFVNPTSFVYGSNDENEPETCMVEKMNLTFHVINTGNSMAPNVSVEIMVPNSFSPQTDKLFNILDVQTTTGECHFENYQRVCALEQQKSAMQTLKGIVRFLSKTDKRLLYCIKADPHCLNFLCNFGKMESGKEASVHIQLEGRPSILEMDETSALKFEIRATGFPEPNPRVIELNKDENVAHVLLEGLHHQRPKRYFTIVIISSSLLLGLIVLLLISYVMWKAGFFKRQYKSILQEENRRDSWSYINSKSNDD

[3] = calorie-restriction mimetic ROS inhibitors, yeast – validation compound set, pilot screen (AID 2706;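 active = superoxide response below 65% of plate, a cut near 3 SD across the whole screen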;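 also: yeast exposed to compound for one week at 30 degrees C before staining; 100% = mean of all compound wells on the same plate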); settings: S. cerevisiae aging, superoxide DHE fluorescence; at 10 µM, stronger effect = lower value
[4] = molecular target: Beta-adrenergic receptor kinase 1 (Homo sapiens) (UniProt P25098); experiment: GRK2 binders displacing RNA aptamer, biochemical, validation, human GRK2, bead flow cytometry (AID 488806;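 active = aptamer binding inhibition above 30%, about 3 SD of noise from non-fluorescent compounds; inactive = inhibition at or below 30%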); settings: bead-bound GRK2, FAM-aptamer displacement, at 10 µM, stronger effect = higher value
Sequence of Beta-adrenergic receptor kinase 1 (Homo sapiens) (P25098 whole entry, looked up): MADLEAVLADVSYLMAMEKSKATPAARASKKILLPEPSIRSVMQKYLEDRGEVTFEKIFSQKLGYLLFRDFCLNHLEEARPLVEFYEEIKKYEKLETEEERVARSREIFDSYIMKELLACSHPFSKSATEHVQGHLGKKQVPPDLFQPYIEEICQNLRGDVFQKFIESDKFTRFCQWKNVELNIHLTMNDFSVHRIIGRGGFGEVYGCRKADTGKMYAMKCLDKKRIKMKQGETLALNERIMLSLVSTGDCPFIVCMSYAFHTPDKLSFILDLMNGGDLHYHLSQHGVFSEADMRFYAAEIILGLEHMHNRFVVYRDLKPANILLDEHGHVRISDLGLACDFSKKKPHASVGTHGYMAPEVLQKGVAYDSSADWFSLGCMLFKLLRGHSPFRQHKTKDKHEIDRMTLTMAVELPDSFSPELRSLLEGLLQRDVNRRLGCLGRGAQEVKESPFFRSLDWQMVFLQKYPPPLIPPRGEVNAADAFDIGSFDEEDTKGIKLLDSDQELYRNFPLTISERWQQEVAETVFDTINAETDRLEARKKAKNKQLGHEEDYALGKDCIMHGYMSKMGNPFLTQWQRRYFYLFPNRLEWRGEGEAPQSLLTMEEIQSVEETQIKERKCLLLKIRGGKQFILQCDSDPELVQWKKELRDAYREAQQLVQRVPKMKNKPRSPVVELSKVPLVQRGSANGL

[5] = molecular target: Beta-2 adrenergic receptor (Homo sapiens) (UniProt P07550); experiment: agonist-induced loss of surface beta2AR – cell-based, FAP fluorogen, flow cytometry, validation set, pilot screen (AID 504459;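 active = percent response above 42, roughly 3 SD of non-fluorescent test compounds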;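 also: agonist-driven loss of surface beta2AR via internalization measured by FAP dye flow cytometry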); settings: Am2.2-beta2AR cells, at 10 µM, stronger effect = higher value
Sequence of Beta-2 adrenergic receptor (Homo sapiens) (P07550 whole entry, looked up): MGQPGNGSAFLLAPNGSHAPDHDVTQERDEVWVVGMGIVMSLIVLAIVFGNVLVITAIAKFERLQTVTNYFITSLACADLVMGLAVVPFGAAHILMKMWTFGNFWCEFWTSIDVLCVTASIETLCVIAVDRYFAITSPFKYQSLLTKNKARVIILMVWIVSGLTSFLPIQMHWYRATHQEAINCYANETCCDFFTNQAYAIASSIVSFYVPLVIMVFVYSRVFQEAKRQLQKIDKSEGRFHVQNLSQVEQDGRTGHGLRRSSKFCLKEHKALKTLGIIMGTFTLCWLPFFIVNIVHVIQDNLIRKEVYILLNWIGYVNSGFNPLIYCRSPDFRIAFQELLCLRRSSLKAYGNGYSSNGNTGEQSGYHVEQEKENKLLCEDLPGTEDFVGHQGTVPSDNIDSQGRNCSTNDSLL

[6] = molecular target: AP-2 complex subunit beta (Homo sapiens) (UniProt P63010); experiment: beta-arrestin/AP2 interaction blockers – biochemical, validation set, GST-AP2 beads, flow cytometry, pilot screen (AID 504541;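 active = inhibition above 54%, about 3 SD of non-fluorescent compounds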;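 also: AP2 carries R879A mutation and is captured from E. coli lysate; bead-bound FITC arrestin peptide fluorescence measuring arrestin peptide binding to AP2; 0% = DMSO wells and 100% = excess unlabeled arrestin peptide control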); settings: FITC arrestin peptide, at 10 µM, stronger effect = higher value, AP2 beta2 appendage fragment, R879A mutant
Sequence of AP-2 complex subunit beta (Homo sapiens) (P63010 whole entry, looked up, the tested form may be a part, one chain of several): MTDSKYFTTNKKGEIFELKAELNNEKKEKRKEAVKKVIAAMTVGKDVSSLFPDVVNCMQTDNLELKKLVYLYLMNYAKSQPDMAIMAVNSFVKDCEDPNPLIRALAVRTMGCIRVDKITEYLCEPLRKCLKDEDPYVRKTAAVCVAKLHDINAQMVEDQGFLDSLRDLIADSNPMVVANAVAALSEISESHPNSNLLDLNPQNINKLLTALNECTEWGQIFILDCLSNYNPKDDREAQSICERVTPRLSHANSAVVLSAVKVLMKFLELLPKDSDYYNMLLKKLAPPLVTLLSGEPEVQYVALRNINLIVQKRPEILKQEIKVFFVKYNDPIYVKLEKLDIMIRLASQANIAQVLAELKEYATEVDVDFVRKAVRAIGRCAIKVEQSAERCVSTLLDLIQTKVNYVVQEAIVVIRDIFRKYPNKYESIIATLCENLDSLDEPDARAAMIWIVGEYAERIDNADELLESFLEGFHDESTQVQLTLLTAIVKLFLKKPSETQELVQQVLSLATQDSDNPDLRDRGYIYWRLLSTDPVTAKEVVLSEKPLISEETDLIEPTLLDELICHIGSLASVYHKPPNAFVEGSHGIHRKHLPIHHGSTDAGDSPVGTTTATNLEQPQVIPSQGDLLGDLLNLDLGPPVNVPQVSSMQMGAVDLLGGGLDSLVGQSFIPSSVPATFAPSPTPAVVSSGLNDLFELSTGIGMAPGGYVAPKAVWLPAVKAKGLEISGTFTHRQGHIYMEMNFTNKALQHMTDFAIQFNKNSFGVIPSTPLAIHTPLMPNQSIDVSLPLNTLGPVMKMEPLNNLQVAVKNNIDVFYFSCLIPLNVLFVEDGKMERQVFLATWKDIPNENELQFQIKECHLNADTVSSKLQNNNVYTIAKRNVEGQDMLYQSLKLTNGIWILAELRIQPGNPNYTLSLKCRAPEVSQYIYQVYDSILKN

[7] = cytosolic pH regulators acting via V-ATPase – S. cerevisiae, pHLuorin, HTS validation (AID 504600; in the data active = response above about 15%;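 also: plate controls were DMSO for no effect and reference compound for full effect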); settings: V-ATPase proton transport, at 10 µM, stronger effect = higher value
[8] = test system: anti-desmoglein-3 scFv antibody binding to human DSG3; experiment: blockers of pathogenic pemphigus antibody–desmoglein-3 binding – biochemical, validation compound set, bead-based, flow cytometry, pilot screen (AID 588368;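 active = binding below the plate cutoff, the plate median minus 3 SD, with a reading above zero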;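 also: signal is the median channel fluorescence of bead-bound GFP antibody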); settings: Protein G beads, DSG3-Fc, scFv-GFP binding, at 10 µM, stronger effect = lower value
[9] = Nile Red efflux blockade in pump-expressing yeast – validation compound set, multiplex, phenotypic, pilot screen (AID 588506;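 active = efflux inhibition above 0.42, the validation set average plus 4 SD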;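 also: Nile Red retained in cells so higher fluorescence means more efflux inhibition; 0 = negative control wells and 1 = enniatin B 25 µM full block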); settings: S. cerevisiae pump-expressing triplex, Nile Red efflux flow cytometry; at 10 µM; stronger effect = higher value; the pumps come from Candida albicans
[10] = molecular target: ATP-binding cassette sub-family B member 6 (Homo sapiens) (UniProt Q9NP58); experiment: blockers of ABCB6-driven porphyrin uptake – K562-ABCB6 cells, flow cytometry, validation set, pilot screen (AID 588550); settings: K562-ABCB6 porphyrin accumulation, 1 h, at 10 µM, stronger effect = higher value;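 also: 0% = DMSO wells and 100% = benzethonium chloride 70 µM positive control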
Sequence of ATP-binding cassette sub-family B member 6 (Homo sapiens) (Q9NP58 whole entry, looked up): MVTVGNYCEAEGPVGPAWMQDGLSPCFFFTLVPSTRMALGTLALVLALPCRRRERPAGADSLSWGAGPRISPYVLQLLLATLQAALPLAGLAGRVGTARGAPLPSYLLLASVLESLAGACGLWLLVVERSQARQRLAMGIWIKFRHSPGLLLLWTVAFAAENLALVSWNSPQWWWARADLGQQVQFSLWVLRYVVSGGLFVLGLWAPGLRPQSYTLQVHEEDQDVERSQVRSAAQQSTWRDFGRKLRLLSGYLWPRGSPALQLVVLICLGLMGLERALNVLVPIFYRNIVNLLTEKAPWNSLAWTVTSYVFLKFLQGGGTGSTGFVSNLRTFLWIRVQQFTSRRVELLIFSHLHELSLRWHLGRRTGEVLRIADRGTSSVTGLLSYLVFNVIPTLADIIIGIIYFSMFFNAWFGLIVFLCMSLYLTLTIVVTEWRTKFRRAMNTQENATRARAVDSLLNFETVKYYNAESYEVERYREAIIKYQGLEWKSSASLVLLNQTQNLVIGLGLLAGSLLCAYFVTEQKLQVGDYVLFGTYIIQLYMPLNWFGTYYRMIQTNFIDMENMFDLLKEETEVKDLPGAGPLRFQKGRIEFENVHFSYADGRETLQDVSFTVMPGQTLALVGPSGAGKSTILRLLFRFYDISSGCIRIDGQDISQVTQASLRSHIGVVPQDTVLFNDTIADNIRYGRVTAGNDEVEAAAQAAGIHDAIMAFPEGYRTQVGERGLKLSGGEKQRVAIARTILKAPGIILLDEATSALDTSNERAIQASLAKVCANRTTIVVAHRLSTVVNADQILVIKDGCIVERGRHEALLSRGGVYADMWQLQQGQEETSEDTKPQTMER

[11] = AML differentiation inducers, ER-HoxA9 marrow cells – cell-based, GFP/MAC1 double positive, flow cytometry, validation set, primary screen (AID 588685;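 active = differentiation response of at least 50%, scaled between solvent and reference control, from cells with both markers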;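 also: compound exposure lasts four days before antibody staining and flow analysis; 0% = DMSO wells and 100% = 5 µM fulvestrant positive control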); settings: stronger effect = higher value, normalized: vehicle 0, fulvestrant 100

## Cc1csc(CCc2nc(C)cs2)n1
[1]
  double positive events: 55.3%
  vesicle binding response: 130% (inactive)
[2]
  inhibition: 2.93% (inactive)
[3]
  superoxide response (% of plate): 108% (inactive)
[4]
  aptamer binding inhibition: 1% (inactive)
[5]
  response: -2.9% (inactive)
[6]
  inhibition: -2.65% (inactive)
[7]
  response: 0.13% (inactive)
[8]
  binding (% of control): 102% (inactive)
[9]
  efflux inhibition (fraction of control): 0.01 (inactive)
[10]
  inhibition: 17% (inactive)
[11]
  differentiation response: -4.57% (inactive)

## COc1ccc(C(=O)C2CCCCC2=O)cc1 (centres undefined)
[1]
  double positive events: 67.8%
  vesicle binding response: 193% (inactive)
[2]
  inhibition: 9.1% (inactive)
[3]
  superoxide response (% of plate): 100% (inactive)
[4]
  aptamer binding inhibition: 0% (inactive)
[5]
  response: 15.9% (inactive)
[6]
  inhibition: 2.47% (inactive)
[7]
  response: -6% (inactive)
[8]
  binding (% of control): 101% (inactive)
[9]
  efflux inhibition (fraction of control): 0.04 (inactive)
[10]
  inhibition: 16% (inactive)
[11]
  differentiation response: -7.94% (inactive)

## COc1cc(OC)c(C(=O)CCCN2CCCC2)c(OC)c1
[1]
  double positive events: 65.4%
  vesicle binding response: 214% (inactive)
[2]
  inhibition: -3.24% (inactive)
[3]
  superoxide response (% of plate): 97.6% (inactive)
[4]
  aptamer binding inhibition: 4% (inactive)
[5]
  response: -11.1% (inactive)
[6]
  inhibition: 1.36% (inactive)
[7]
  response: 1.8% (inactive)
[8]
  binding (% of control): 109% (inactive)
[9]
  efflux inhibition (fraction of control): 0.19 (inactive)
[10]
  inhibition: 10% (inactive)
[11]
  differentiation response: -8.19% (inactive)

## O=C1CC(c2ccc(F)cc2)Cc2nc(NCC3CCCO3)ncc21 (centres undefined)
[1]
  double positive events: 55.2%
  vesicle binding response: 192% (inactive)
[2]
  inhibition: 6.29% (inactive)
[3]
  superoxide response (% of plate): 99.1% (inactive)
[4]
  aptamer binding inhibition: 3% (inactive)
[6]
  inhibition: -9.45% (inactive)
[7]
  response: -2.69% (inactive)
[8]
  binding (% of control): 99.8% (inactive)
[9]
  efflux inhibition (fraction of control): -0.12 (inactive)
[10]
  inhibition: 7% (inactive)
[11]
  differentiation response: 38.5% (inactive)

## O=C(Oc1cccccc1=O)c1ccccc1
[1]
  double positive events: 63.4%
  vesicle binding response: 281% (inactive)
[2]
  inhibition: 21% (inactive)
[3]
  superoxide response (% of plate): 105% (inactive)
[4]
  aptamer binding inhibition: 6% (inactive)
[5]
  response: -20.4% (inactive)
[6]
  inhibition: 1.79% (inactive)
[7]
  response: -32.2% (inactive)
[8]
  binding (% of control): 102% (inactive)
[9]
  efflux inhibition (fraction of control): 0 (inactive)
[10]
  inhibition: 2% (inactive)
[11]
  differentiation response: 5.85% (inactive)

## COc1ccc(C(=O)OCc2cc3cccc(C)c3[nH]c2=O)cc1
[1]
  double positive events: 49.3%
  vesicle binding response: 163% (inactive)
[2]
  inhibition: 5.36% (inactive)
[3]
  superoxide response (% of plate): 112% (inactive)
[4]
  aptamer binding inhibition: 0% (inactive)
[6]
  inhibition: 8.12% (inactive)
[7]
  response: -29% (inactive)
[8]
  binding (% of control): 96.4% (inactive)
[9]
  efflux inhibition (fraction of control): 0.06 (inactive)
[10]
  inhibition: 8% (inactive)
[11]
  differentiation response: -29.3% (inactive)

## O=C(c1ccc([N+](=O)[O-])cc1)N1CCSC1c1ccccc1Cl (centres undefined)
[1]
  double positive events: 77.4%
  vesicle binding response: 441% (inactive)
[2]
  inhibition: -9.98% (inactive)
[3]
  superoxide response (% of plate): 91% (inactive)
[4]
  aptamer binding inhibition: 4% (inactive)
[5]
  response: -12.5% (inactive)
[6]
  inhibition: -8.18% (inactive)
[7]
  response: -2.22% (inactive)
[8]
  binding (% of control): 101% (inactive)
[9]
  efflux inhibition (fraction of control): -0.1 (inactive)
[10]
  inhibition: 5% (inactive)
[11]
  differentiation response: 0.8% (inactive)

## Oc1[nH]c2ccccc2c1N=Nc1ccccc1
[1]
  double positive events: 49.4%
  vesicle binding response: 168% (inactive)
[2]
  inhibition: 9.09% (inactive)
[3]
  superoxide response (% of plate): 104% (inactive)
[4]
  aptamer binding inhibition: 3% (inactive)
[6]
  inhibition: -8.96% (inactive)
[7]
  response: -2.64% (inactive)
[8]
  binding (% of control): 103% (inactive)
[9]
  efflux inhibition (fraction of control): -0.35 (inactive)
[10]
  inhibition: 10% (inactive)
[11]
  differentiation response: -8.27% (inactive)

## COC1CCCCC1Nc1ccc(C)c(C)c1 (centres undefined)
[1]
  double positive events: 59.5%
  vesicle binding response: 262% (inactive)
[2]
  inhibition: -1.79% (inactive)
[3]
  superoxide response (% of plate): 100% (inactive)
[4]
  aptamer binding inhibition: 5% (inactive)
[5]
  response: 6.1% (inactive)
[6]
  inhibition: -5.05% (inactive)
[7]
  response: 0.08% (inactive)
[8]
  binding (% of control): 94.7% (inactive)
[9]
  efflux inhibition (fraction of control): 0.05 (inactive)
[10]
  inhibition: 5% (inactive)
[11]
  differentiation response: -12% (inactive)

## COc1cc2c(cc1OC)C1(CCCCC1)CN(C)C2
[1]
  double positive events: 57.3%
  vesicle binding response: 258% (inactive)
[2]
  inhibition: 16% (inactive)
[3]
  superoxide response (% of plate): 103% (inactive)
[4]
  aptamer binding inhibition: 5% (inactive)
[5]
  response: 5.44% (inactive)
[6]
  inhibition: 4.18% (inactive)
[7]
  response: 1.68% (inactive)
[8]
  binding (% of control): 89% (inactive)
[9]
  efflux inhibition (fraction of control): 0.12 (inactive)
[10]
  inhibition: -22% (inactive)
[11]
  differentiation response: 4% (inactive)

## Cc1cccc(C2=N/C(=C\c3cccnc3)C(=O)O2)c1
[1]
  double positive events: 63.6%
  vesicle binding response: 179% (inactive)
[2]
  inhibition: 5.03% (inactive)
[3]
  superoxide response (% of plate): 98.1% (inactive)
[4]
  aptamer binding inhibition: 2% (inactive)
[5]
  response: 13.3% (inactive)
[6]
  inhibition: -1.05% (inactive)
[7]
  response: -1.71% (inactive)
[8]
  binding (% of control): 104% (inactive)
[9]
  efflux inhibition (fraction of control): 0.12 (inactive)
[10]
  inhibition: 3% (inactive)
[11]
  differentiation response: 103% (active)

## Cc1ccc2c(c1)C(O)(CC(=O)/C=C/C=C/c1ccccc1)C(=O)N2 (centres undefined)
[1]
  double positive events: 63.9%
  vesicle binding response: 759% (inactive)
[2]
  inhibition: -4.6% (inactive)
[3]
  superoxide response (% of plate): 111% (inactive)
[4]
  aptamer binding inhibition: 2% (inactive)
[5]
  response: -0.9% (inactive)
[6]
  inhibition: 4.01% (inactive)
[7]
  response: -1.15% (inactive)
[8]
  binding (% of control): 99% (inactive)
[9]
  efflux inhibition (fraction of control): -0.26 (inactive)
[10]
  inhibition: -7% (inactive)
[11]
  differentiation response: 2.2% (inactive)

## N=C1C(c2ccccc2)=C(O)CN1CCCO
[1]
  double positive events: 58.1%
  vesicle binding response: 157% (inactive)
[2]
  inhibition: 2.3% (inactive)
[3]
  superoxide response (% of plate): 91.2% (inactive)
[4]
  aptamer binding inhibition: 3% (inactive)
[5]
  response: -12.9% (inactive)
[6]
  inhibition: -7.8% (inactive)
[7]
  response: -6.01% (inactive)
[8]
  binding (% of control): 93.8% (inactive)
[9]
  efflux inhibition (fraction of control): -0.06 (inactive)
[10]
  inhibition: 12% (inactive)
[11]
  differentiation response: -31.2% (inactive)

## Cc1ccc2[nH]c3c(=O)n(CCCN4CCN(C)CC4)cnc3c2c1
[1]
  double positive events: 60.7%
  vesicle binding response: 195% (inactive)
[2]
  inhibition: 7.22% (inactive)
[3]
  superoxide response (% of plate): 99.9% (inactive)
[4]
  aptamer binding inhibition: 4% (inactive)
[6]
  inhibition: 24.8% (inactive)
[7]
  response: -6.94% (inactive)
[8]
  binding (% of control): 99.3% (inactive)
[9]
  efflux inhibition (fraction of control): -0.2 (inactive)
[10]
  inhibition: 12% (inactive)
[11]
  differentiation response: 30.5% (inactive)

## CC12CCC(C(=O)Nc3ccccc3Br)(C/C1=N\O)C2(C)C (centres undefined)
[1]
  double positive events: 58.3%
  vesicle binding response: 154% (inactive)
[2]
  inhibition: -6.77% (inactive)
[3]
  superoxide response (% of plate): 92.2% (inactive)
[4]
  aptamer binding inhibition: 3% (inactive)
[6]
  inhibition: -0.26% (inactive)
[7]
  response: 2.28% (inactive)
[8]
  binding (% of control): 96% (inactive)
[9]
  efflux inhibition (fraction of control): -0.12 (inactive)
[10]
  inhibition: 9% (inactive)
[11]
  differentiation response: -9.89% (inactive)

## O=C(O)c1cc(-c2ccccc2)nc2ccccc12
[1]
  double positive events: 62%
  vesicle binding response: 151% (inactive)
[2]
  inhibition: 23.1% (inactive)
[3]
  superoxide response (% of plate): 98.3% (inactive)
[4]
  aptamer binding inhibition: 4% (inactive)
[6]
  inhibition: 27.6% (inactive)
[7]
  response: -5.56% (inactive)
[8]
  binding (% of control): 96.2% (inactive)
[9]
  efflux inhibition (fraction of control): 0.1 (inactive)
[10]
  inhibition: -2% (inactive)
[11]
  differentiation response: 6.26% (inactive)

## COc1ccc(C(=O)/C=C/c2cc(C(=O)O)cc3c2OCOC3)c(O)c1
[1]
  double positive events: 54.5%
  vesicle binding response: 202% (inactive)
[2]
  inhibition: -3.97% (inactive)
[3]
  superoxide response (% of plate): 99.9% (inactive)
[4]
  aptamer binding inhibition: 6% (inactive)
[6]
  inhibition: -2.5% (inactive)
[7]
  response: -6.09% (inactive)
[8]
  binding (% of control): 95.7% (inactive)
[9]
  efflux inhibition (fraction of control): -0.43 (inactive)
[10]
  inhibition: 0% (inactive)
[11]
  differentiation response: -1.82% (inactive)

## CC(=O)Nc1cc(O)cc(O)c1
[1]
  double positive events: 60.5%
  vesicle binding response: 189% (inactive)
[2]
  inhibition: 11.9% (inactive)
[3]
  superoxide response (% of plate): 99.3% (inactive)
[4]
  aptamer binding inhibition: -2% (inactive)
[5]
  response: -0.41% (inactive)
[6]
  inhibition: 0.4% (inactive)
[7]
  response: -0.22% (inactive)
[8]
  binding (% of control): 106% (inactive)
[9]
  efflux inhibition (fraction of control): -0.06 (inactive)
[10]
  inhibition: 6% (inactive)
[11]
  differentiation response: 69.6% (active)
